Assay results published in ChEMBL document CHEMBL1157539, “Thousands of chemical starting points for antimalarial lead identification” (Nature, 2010).

What was measured:
Format in all cases: functional
Plasmodium falciparum [1] = experiment: GSK_TCMDC: Inhibition of Plasmodium falciparum 3D7 in whole red blood cells, using parasite LDH activity as an index of growth. Test compounds present at 2uM
Plasmodium falciparum [2] = experiment: GSK_TCMDC: Inhibition of Plasmodium falciparum Dd2 in whole red blood cells, using parasite LDH activity as an index of growth. Test compounds present at 2uM
HepG2 = experiment: GSK_TCMDC: Percent inhibition of human HepG2 cell line. Test compounds present at 10uM.

Compound	Inhibition (Plasmodium falciparum [1]) [%]	Inhibition (Plasmodium falciparum [2]) [%]	Inhibition (HepG2) [%]
CN(Cc1cccc(O)c1)C1CCN(c2cc(NC(=O)c3cccc(F)c3)ccn2)CC1.O=C(O)C(F)(F)F	98	37	0
CCN(CC)CCN(Cc1ccc(-c2ccc(Cl)s2)cc1)C(=O)Cn1c(CCc2cccc(F)c2F)nc(=O)c2ccccc21.O=C(O)C(O)C(O)C(=O)O	96	27	24
COc1ccc(NC(=O)[C@H](CC(C)C)Nc2cc(C)nc(NCCc3ccccc3)n2)cc1.O=C(O)C(F)(F)F	100	74	13
Cc1cc(NC(=O)c2ccc(-c3ccccc3)cc2)no1	83	57	5
Nc1cc(-c2cc3c(OCc4ccccc4)cccc3[nH]2)ccn1	85	15	23
Cc1[nH]c2ccccc2c1C=NNc1nc(=Nc2ccccc2)[nH]c(=Nc2ccccc2)[nH]1	87	23	3
Clc1ccc(-c2cc3c(NCc4ccncc4)nccc3s2)cc1	98	8	26
COc1ccc2oc(=O)c(C#N)c(O)c2c1	99	0	0
Cc1cc(C)c2c(c1)C(=NO)CCN2	94	2	2
COc1ccc(Nc2ncc(Cl)c(Nc3cccnc3C(N)=O)n2)cc1N1CCN(C)CC1.Cl	95	97	77
CCCCN1CCCC[C@H]1[C@@H](O)c1ccnc2ccc(OCC)cc12	100	88	6
Cc1cccc(Cl)c1S(=O)(=O)Nc1cccc(CCN2CCC(N3CCCCC3)CC2)c1	91	18	34
Cl.Nc1nc(N)c2c(ccc3c2ccn3C2CCCCC2)n1	97	46	67
Cc1cc(OCCCN2CCCCC2C)ccc1NC(=O)COc1ccc(Cl)cc1C(=O)c1cc(Cl)cc(C#N)c1 (stereo not given)	91	14	23
NC(=O)c1ccc(NCC(=O)Nc2cccc(-c3cccc(-c4nc5cc(C(F)(F)F)ccc5[nH]4)c3)c2)cc1	99	41	32
